High-throughput results from PubChem BioAssay.
Only some compounds are listed: those with a hit (about 2.3% of all), similar ones and a draw of the others.
Gli-Sufu block: antagonists of Gli-Sufu signaling; Sufu-KO-LIGHT fibroblasts, Gli luciferase reporter luminescence; inhibition, % at 5 µM; 340,000 tested, 0.74% active;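 active = inhibition above about 55%, limit read from the data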
aSyn UTR inh: 5' untranslated region of α-synuclein, MLPCN primary screen. alpha-synuclein 5'UTR reporter, inhibitor activity. inhibition, % (tested at 7.5 µM). 300,000 tested, 0.82% active. AID 1813; in the data active = inhibition above about 60%; inconclusive = no clear call, values can overlap the other calls;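 also: H4 neuroglioblastoma cells stably carrying SNCA 5'UTR luciferase fusion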
TAG inh: reduces triacylglycerol accumulation in H9c2 cells. 230,000 tested, 0.66% active. Nile Red lipid (TAG) fluorescence; cells loaded with 200 µM oleic acid. inhibition, % at 12.5 µM;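 active = pattern-corrected inhibition of lipid staining of at least 50% with the nuclear-stain viability signal not falling by more than 50%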
Shn3 3UTR inh: inhibitors of Schnurri-3 3'UTR reporter in osteoblasts; Clone20 osteoblast Shn3 3'UTR firefly luciferase, 24 h; inhibition, % at 12.5 µM; 360,000 tested, 0.52% active;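 active = mean inhibition of at least 75% with every replicate also reaching 75%; inconclusive = mean inhibition at least 75% but some replicate below; inactive = mean inhibition below 75%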
Jurkat NFkB inh: lowers PMA/ionomycin-induced NF-kB signal in Jurkat cells; AID 435003; PMA/ionomycin-induced NF-kB luciferase reporter, luminescence; inhibition, % at 4 µM; 330,000 tested, 0.53% active; in the data active = inhibition above about 50%
697 NFkB inh: lowers PMA/ionomycin-induced NF-kB signal in 697 B cells; 697 B-cell NF-kB luciferase reporter, 16 h; AID 435022; 330,000 tested, 0.33% active; inhibition, % at 4 µM; in the data active = inhibition above about 35%
Gli-Sufu confirm: Gli-SUFU antagonism confirmation, single concentration. shares compounds with Gli-Sufu block. Sufu-KO-LIGHT cells, Gli luciferase reporter, luminescence. inhibition, % at 5 µM. 2,500 tested, 40% active;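 active = mean inhibition at 5 µM reaching about 45%, limit read from the data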
Gli cytotox: cytotoxicity counter-screen for Gli-SUFU antagonists. shares compounds with Gli-Sufu block. Sufu-KO-LIGHT cells cytotoxicity, ATP luminescence. 2,500 tested, 32% active. cytotoxicity, % at 5 µM;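 active = mean cytotoxicity at 5 µM above about 25%, limit read from the data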;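 also: cells exposed to compound overnight for roughly 16 to 18 hours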
Wnt3a cs: Wnt3a reporter inhibition counter-screen | shares compounds with Gli-Sufu block | Wnt-LIGHT cells, Wnt3a-driven luciferase reporter, luminescence | inhibition, % at 6.25 µM | 2,500 tested, 20% active | AID 651995;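 active = mean inhibition above about 25%, limit read from the data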
Large screens that a line does not name were inactive (follow-up assays come after a bar, where shown).

CCC(=O)N1CCN(c2nc3ccccc3s2)CC1	none
COc1cnn(-c2cccc(C)c2)c(=O)c1Cl	none | Gli-Sufu confirm inactive | Gli cytotox inactive | Wnt3a cs inactive
Cc1ccc(-n2c(-c3ccccc3)c[n+]3c2CCC3)cc1	Gli-Sufu block 82 | Gli-Sufu confirm 84 | Gli cytotox inactive | Wnt3a cs 40
Cn1c(=O)c2[nH]c(CCCCCCCCc3nc4ccccc4[nH]3)nc2n(C)c1=O	Gli-Sufu block 56.6, Shn3 3UTR inh 85.6 (no result: aSyn UTR inh, Jurkat NFkB inh, 697 NFkB inh) | Gli-Sufu confirm 66.2 | Gli cytotox 28.0 | Wnt3a cs inactive
C/C(N)=C(/C#N)C(=O)COC(=O)c1ccncc1	Gli-Sufu block 95.1 | Gli-Sufu confirm inactive | Gli cytotox inactive | Wnt3a cs inactive
CCCNC(=O)c1ccc(N2CCC3(CC2)CC(c2ccccc2)=NO3)c(NC(=O)c2cccc(C)c2)c1	none | Gli-Sufu confirm inactive | Gli cytotox inactive | Wnt3a cs inactive
Cn1c(-c2ccc3c(c2)OCO3)c(C(=O)O)c(=O)c2ccccc21	none (no result: TAG inh)
COc1ccc(-n2c(-c3ccc(Br)cc3)c[n+]3c2CCCCC3)cc1	Gli-Sufu block 87.6, Shn3 3UTR inh 89.1 (no result: TAG inh) | Gli-Sufu confirm 86.4 | Gli cytotox 41.4 | Wnt3a cs inactive
CCN(CC)Cc1cc2ccccc2c2c1COC2	Gli-Sufu block 94 (no result: TAG inh) | Gli-Sufu confirm inactive | Gli cytotox inactive | Wnt3a cs inactive
COc1ccccc1CC(=O)NC1CCCCCC1	none (no result: TAG inh) | Gli-Sufu confirm inactive | Gli cytotox inactive | Wnt3a cs inactive
COc1ccc(-n2c(-c3ccc(Br)cc3)n[nH]c2=S)cc1	none
CCc1ccc(NC(=O)c2noc3c2CCC3)cc1	none
CC(Sc1nc2ccccc2c(=O)n1C)C(=O)N(C)C1CCCCC1 (stereo not drawn)	Gli-Sufu block 71.9, Shn3 3UTR inh 88.5 | Gli-Sufu confirm 61.3 | Gli cytotox inactive | Wnt3a cs inactive
O=C(CN1C(=O)c2ccccc2C1=O)Nc1ccccc1C(=O)NC1CCCCCC1	Gli-Sufu block 99 (no result: TAG inh) | Gli-Sufu confirm inactive | Gli cytotox inactive | Wnt3a cs inactive
CCN(CC)c1ccc(CNc2nc3ccccc3n2CCN2CCOCC2)cc1	none | Gli-Sufu confirm inactive | Gli cytotox inactive | Wnt3a cs inactive
CCOCCCNC(=S)N1C2CCC1CC(NC(=O)Nc1ccc(C(=O)OCC)cc1)C2 (stereo not drawn)	Gli-Sufu block 69.6 | Gli-Sufu confirm inactive | Gli cytotox 30.5 | Wnt3a cs inactive
CCC(=O)N1CCN(c2ccc(NC(=O)c3ccc([N+](=O)[O-])o3)cc2)CC1	aSyn UTR inh inconclusive, Shn3 3UTR inh inconclusive (no result: Jurkat NFkB inh, 697 NFkB inh)
COc1ccc(-n2cnc3cc(NCc4ccccn4)ccc32)cc1	none (no result: TAG inh)
CCC(C)[C@H](N)c1nnc(SCc2cccc(F)c2)o1 (stereo partly drawn)	none (no result: TAG inh)
COc1ccccc1C(=O)NCCOc1ccc(C(C)(C)C)cc1	none (no result: TAG inh)
CC(=O)Nc1ccc(NC(=O)COc2ccc(-c3ccc(C#N)cc3)cc2)cc1	none
O=C(c1ccc(OC2CCN(Cc3ccc(F)cc3)CC2)cc1)N1CCCC1	Gli-Sufu block 55 (no result: TAG inh) | Gli-Sufu confirm inactive | Gli cytotox inactive | Wnt3a cs inactive
O=C(N/N=C/c1cc([N+](=O)[O-])ccc1Cl)c1cc(-c2ccccc2)nc2ccccc12	none
CN(C)c1ccc(/C=N/NC(=O)c2nnn(-c3nonc3N)c2CN(C)c2ccccc2)cc1	none (no result: TAG inh)
c1ccc(-c2c[n+]3c(n2-c2ccccc2)SCC3)cc1	Gli-Sufu block 59.4 | Gli-Sufu confirm 57.8 | Gli cytotox inactive | Wnt3a cs inactive
COc1ccc(-n2c(-c3ccccc3)c[n+]3c2CCC3)cc1	Gli-Sufu block 71.6 | Gli-Sufu confirm 79.9 | Gli cytotox 37.6 | Wnt3a cs inactive
CC(=Cc1ccccc1)C=C1SC(=S)N(CCCC(=O)Nc2ccc(C(=O)O)c(O)c2)C1=O	none (no result: Gli-Sufu block, aSyn UTR inh, Jurkat NFkB inh, 697 NFkB inh)
C=CCn1c(SCC(=O)Nc2nccs2)nnc1-c1ccco1	none
Cc1ccc(-c2c(C#N)c(N)n(-c3ccc(Cl)cc3)c(=O)c2C#N)cc1	none (no result: Gli-Sufu block, aSyn UTR inh, Jurkat NFkB inh, 697 NFkB inh)
C=CCn1c(O)c(N=NC(=S)Nc2ccccc2C)c2cc(S(=O)(=O)N3CCOCC3)ccc21	aSyn UTR inh 80 (no result: TAG inh) | Gli-Sufu confirm 48 | Gli cytotox 32 | Wnt3a cs inactive
COc1cc2ncnc(NCCc3ccccc3)c2cc1OC	Gli-Sufu block 60 | Gli-Sufu confirm inactive | Gli cytotox inactive | Wnt3a cs inactive
Nc1nc(NCCO)nc(NC2CCCCC2)c1[N+](=O)[O-]	none (no result: TAG inh)
O=C(C1CCN(S(=O)(=O)c2ccc(Cl)s2)CC1)N1CCN(c2ccccc2)CC1	none (no result: aSyn UTR inh, Jurkat NFkB inh, 697 NFkB inh)
COc1cc(/C=N/Nc2ncc(C(F)(F)F)cc2Cl)cc(OC)c1O	none (no result: TAG inh)
COc1ccc(-c2nc(CS(=O)(=O)CC(=O)NCCCN3CCN(C)CC3)c(C)o2)cc1	none (no result: TAG inh) | Gli-Sufu confirm inactive | Gli cytotox inactive | Wnt3a cs inactive
CCOC(=O)c1ccc(N2C(=O)c3n[nH]c(C)c3C2c2ccco2)cc1 (stereo not drawn)	none (no result: TAG inh)
CCOC(=O)c1ccc(N2C(=O)c3n[nH]c(-c4ccco4)c3C2c2cccc([N+](=O)[O-])c2)cc1 (stereo not drawn)	Gli-Sufu block 99.4 (no result: TAG inh) | Gli-Sufu confirm inactive | Gli cytotox inactive | Wnt3a cs inactive
COc1ccc(S(=O)(=O)Cc2ccc(C(=O)NCC(OC)OC)o2)cc1	none (no result: TAG inh) | Gli-Sufu confirm inactive | Gli cytotox inactive | Wnt3a cs inactive
CCN(CC)CCN1C(=O)C2C(C(=O)Nc3cc(C)cc(C)c3)C3C=CC2(O3)C1C(=O)NC1CCCCC1 (stereo not drawn)	Gli-Sufu block 64 (no result: TAG inh) | Gli-Sufu confirm inactive | Gli cytotox inactive | Wnt3a cs inactive
Cc1ccc(NC(=O)c2ccc3c(c2)C(=O)N(CC2CCCO2)C3=O)cc1C (stereo not drawn)	none
CN(C)c1ccc(C(C[N+](=O)[O-])c2c(N)n(C)c(=O)n(C)c2=O)c(F)c1C#N (stereo not drawn)	none (no result: TAG inh)
NS(=O)(=O)c1ccc(CCNCc2cc(Cl)ccc2OCc2ccccc2)cc1	Gli-Sufu block 56 (no result: TAG inh) | Gli-Sufu confirm inactive | Gli cytotox inactive | Wnt3a cs inactive
Nc1ccc(N=Nc2ccc(O)cc2)c(N)n1	Gli-Sufu block 60.3 (no result: aSyn UTR inh, Jurkat NFkB inh, 697 NFkB inh) | Gli-Sufu confirm inactive | Gli cytotox 25.8 | Wnt3a cs inactive
CC[C@]12c3[nH]c4cc(CCC(=O)N(C)C)ccc4c3CCN1C(=O)[C@@H](CC(=O)NC/C=C(\C)CCC=C(C)C)C[C@@H]2C(=O)N1CCN(C(=O)C2CC2)CC1	none (no result: aSyn UTR inh, Jurkat NFkB inh) | Gli-Sufu confirm 54 | Gli cytotox 29 | Wnt3a cs inactive
CCOC(=O)C1(Cc2cccc(OC)c2)CCN(C/C=C/c2ccc(OC)cc2)CC1	Shn3 3UTR inh 88 | Gli-Sufu confirm inactive | Gli cytotox 28 | Wnt3a cs inactive
CCOC(=O)C(C(C)=O)=C1SC2CS(=O)(=O)CC2S1 (stereo not drawn)	none (no result: TAG inh)
O=C(NC1CCCc2ccccc21)c1ccccc1 (stereo not drawn)	none
Cc1nc(-c2ccc(C(=O)Nc3ccc(F)cc3)cc2)cs1	none
